This is an account of results in PubChem BioAssay AID540359 (Broad Institute, 2011).

Measured potencies and affinities stand elsewhere. The source made the active and inactive calls. No rule for the calls is given here.

For this experiment, the target named is UDP-galactopyranose mutase (Mycobacterium tuberculosis (strain ATCC 25618 / H37Rv)) (UniProt P9WIQ1). Description: Mycobacterium tuberculosis UGM enzyme inhibition, dose response confirmation, purified biochemical assay (AID 540359). Particulars: plate reader activity; series mostly up to 50 µM; activity change, negative = inhibition: at the top concentration.
Sequence of UDP-galactopyranose mutase (Mycobacterium tuberculosis (strain ATCC 25618 / H37Rv)) (P9WIQ1 whole entry, looked up): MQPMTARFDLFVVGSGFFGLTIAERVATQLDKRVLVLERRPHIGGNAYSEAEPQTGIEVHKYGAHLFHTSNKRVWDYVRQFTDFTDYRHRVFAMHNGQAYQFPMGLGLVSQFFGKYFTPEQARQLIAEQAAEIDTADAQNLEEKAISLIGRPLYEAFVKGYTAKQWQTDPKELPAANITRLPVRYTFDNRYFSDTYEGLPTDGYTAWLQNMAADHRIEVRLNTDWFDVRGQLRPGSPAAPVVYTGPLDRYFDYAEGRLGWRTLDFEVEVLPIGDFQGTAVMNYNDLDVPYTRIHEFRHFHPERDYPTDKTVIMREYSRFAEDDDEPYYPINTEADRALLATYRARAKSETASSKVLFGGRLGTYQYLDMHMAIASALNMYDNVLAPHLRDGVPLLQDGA
In the case of `CCOc1ccc(C(=O)NC(=S)Nc2cccnc2)cc1`, the “activity change, negative = inhibition” value is -1.97% (inactive).
In the case of `CCN(C(=O)COC(=O)c1cc(Cl)ccc1OC)c1c(N)n(Cc2ccccc2)c(=O)[nH]c1=O`, the “activity change, negative = inhibition” value is -1.58% (inactive).
The value for `Cc1cc(C)c(S(=O)(=O)n2c([N+](=O)[O-])cnc2C)cc1C` was -15.6% (inactive).
The value for `CCCC(=O)Nc1ccc(Cc2ccc(NC(=O)CCC)c(C(=O)O)c2)cc1C(=O)O` was -4.98% (inactive); that for `CCOc1cc(/C=C2\CCCc3c2nc2ccccc2c3C(=O)O)ccc1OC` was -2.82% (inactive); that for `CCOc1ccc(C(C(=O)NC2CCCC2)N(C(=O)CNC(=O)c2ccco2)c2cccnc2)cc1` (stereo not drawn) was -2.17% (inactive).
As for `COc1cc(OC)cc(C(=O)Nc2cc(C)nn2-c2ccccc2)c1`, the figure is -2.8% (inactive); as for `O=C1C2C3C=CC(C3)C2C(=O)N1CCN1CCN(S(=O)(=O)c2ccc3ccccc3c2)CC1` (stereo not drawn), -0.268% (inactive); as for `CCc1ccc2c(c1)C(c1ccc([N+](=O)[O-])cc1)=NNC(c1ccc(Br)cc1)=N2`, -5.73% (inactive).
As for `CCc1ccc(C(CC(=O)c2ccc(Cl)cc2)C(=O)O)cc1` (stereo not drawn), the “activity change, negative = inhibition” value was -0.867% (inactive).
With `O=C(COC(=O)CN1C(=O)NC2(CCCC2)C1=O)NCc1ccc(Cl)cc1Cl`, the “activity change, negative = inhibition” value is -10.7% (inactive).
As for `Cc1c(N=C2N=C(NC(=O)c3ccc(F)cc3)c3ccccc32)c(=O)n(-c2ccccc2)n1C`, the figure is -29% (inactive); as for `O=C(Cc1cccs1)Nc1cc(SCCO)cc([N+](=O)[O-])c1`, -2.71% (inactive).
`O=C(Nc1nccs1)c1ccc(-c2ccc([N+](=O)[O-])cc2)o1`: the “activity change, negative = inhibition” value was 8.63% (inactive).
On to `COc1ccccc1N1N=C(C(=O)c2ccccc2)C2C(=O)N(c3ccc(Br)cc3)C(=O)C21` (stereo not drawn), for which the “activity change, negative = inhibition” value was -10.5% (inactive).
Turning to `O=S(=O)(Nc1cccnc1Cl)c1ccc(F)cc1`, the “activity change, negative = inhibition” value is -4.01% (inactive).
The value for `CC(C)OC(=O)CC(=O)c1sc2nc3c(cc2c1N)CN(C)CC3` was -6.78% (inactive); that for `CCN(CC)C(=O)C1c2ccccc2Oc2ccccc21` was 0.397% (inactive); that for `COC(=O)C1=CC(C(=O)c2cccs2)=NN(c2ccc(OC)cc2)C1C(=O)OC` (stereo not drawn) was -9.84% (inactive).
As for `COc1cccc(C(=O)OCC(=O)NCc2ccc3c(c2)OCO3)c1OC`, the figure is -0.378% (inactive); as for `COc1ccc(N2C(=O)c3cccc4c(N(C)CCO)ccc(c34)C2=O)cc1`, 7.74% (inactive).
The value for `COc1ccccc1NC(=O)c1sc2nc(Cc3ccccc3)cc(C(F)(F)F)c2c1N` was -21.8% (inactive); that for `COc1ccc(-c2cc(=O)[nH]c3ccccc23)cc1` was -4.6% (inactive).
Regarding `COCCCn1c(=O)/c(=C\c2ccccc2OC(C)C)s/c1=C(/C#N)C(=O)Nc1ccc(C(=O)O)cc1`, the “activity change, negative = inhibition” value was 65.1% (inactive).
Consider `O=C(OCc1ccc(Br)cc1)c1cnc(Cl)c(Cl)c1`, for which the “activity change, negative = inhibition” value is -1.03% (inactive).
For `COc1ccc2[nH]c(C)c(CCN(Cc3cccs3)C(=S)Nc3ccccc3OC)c2c1`, the “activity change, negative = inhibition” value was -8.12% (inactive).
Turning to `Cn1cccc1C(=O)NC(=O)COC(=O)CC12CC3CC(CC(Br)(C3)C1)C2`, the “activity change, negative = inhibition” value is 4.1% (inactive).
As for `CCN(C(=O)COC(=O)c1ccc(O)cc1O)c1c(N)n(Cc2ccccc2)c(=O)[nH]c1=O`, the “activity change, negative = inhibition” value was -2.73% (inactive).
